# According to PubChem BioAssay (EPA / NIEHS):
# Records with an inconclusive call do not appear. Activity calls are given as the source filed them. The calls were made as follows, unless noted: active = hit-call score of the fitted dose curve at least 0.9, where 1 is the maximum; inconclusive = response in the unintended direction; inactive = score below 0.9.
# Key:
# [1] = CEETOX_H295R_PROG_noMTC: CeeTox H295R High-throughput Steroidogenesis Assay for Progesterone (PROG), maximum tolerated concentration (MTC) filtered results only (AID 2283920; active = hit-call score of the fitted dose curve at least 0.9, where 1 is the maximum; inactive = score below 0.9); details: actives raise or lower the signal
# Outline: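 Progesterone synthesis in the human adrenal line H295R is measured by HPLC-MS/MS after 48 h chemical exposure following 48 h forskolin (10 uM) stimulation. Activity in either direction is fitted relative to DMSO.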
# [2] = CEETOX_H295R_ESTRONE_noMTC: CeeTox H295R High-throughput Steroidogenesis Assay for Estrone, maximum tolerated concentration (MTC) filtered results only (AID 2283921; active = hit-call score of the fitted dose curve at least 0.9, where 1 is the maximum; inactive = score below 0.9); details: actives raise or lower the signal
# Outline: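 Estrone in spent medium, quantified by tandem MS following dansyl chloride derivatization, after 48 h chemical exposure (0.1% DMSO) of forskolin-prestimulated (10 uM, 48 h) H295R cells; concentrations not MTC-filtered, bidirectional fit against DMSO.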
# [3] = CEETOX_H295R_TESTO_noMTC: CeeTox H295R High-throughput Steroidogenesis Assay for Testosterone (TESTO), maximum tolerated concentration (MTC) filtered results only (AID 2283924; active = hit-call score of the fitted dose curve at least 0.9, where 1 is the maximum; inactive = score below 0.9); details: actives raise or lower the signal
# Outline: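 Medium testosterone, measured by HPLC-MS/MS after liquid-liquid extraction, was fitted in both directions relative to DMSO without MTC filtering. Adrenal H295R cells received 48 h chemical exposure (0.1% DMSO final) after 48 h forskolin (10 uM) prestimulation; viability by MTT.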
# [4] = molecular target: Thyroid hormone receptor alpha (Rattus norvegicus) + Thyroid hormone receptor beta (Rattus norvegicus) (UniProt P18113+P63059); assay: TOX21_TR_LUC_GH3_Agonist_Followup: Tox21 GH3 Thyroid Hormone Receptor Agonism Luciferase Follow-Up Assay (AID 2283939)
# Sequence of Thyroid hormone receptor alpha (Rattus norvegicus) + Thyroid hormone receptor beta (Rattus norvegicus) (P63059 whole entry, looked up): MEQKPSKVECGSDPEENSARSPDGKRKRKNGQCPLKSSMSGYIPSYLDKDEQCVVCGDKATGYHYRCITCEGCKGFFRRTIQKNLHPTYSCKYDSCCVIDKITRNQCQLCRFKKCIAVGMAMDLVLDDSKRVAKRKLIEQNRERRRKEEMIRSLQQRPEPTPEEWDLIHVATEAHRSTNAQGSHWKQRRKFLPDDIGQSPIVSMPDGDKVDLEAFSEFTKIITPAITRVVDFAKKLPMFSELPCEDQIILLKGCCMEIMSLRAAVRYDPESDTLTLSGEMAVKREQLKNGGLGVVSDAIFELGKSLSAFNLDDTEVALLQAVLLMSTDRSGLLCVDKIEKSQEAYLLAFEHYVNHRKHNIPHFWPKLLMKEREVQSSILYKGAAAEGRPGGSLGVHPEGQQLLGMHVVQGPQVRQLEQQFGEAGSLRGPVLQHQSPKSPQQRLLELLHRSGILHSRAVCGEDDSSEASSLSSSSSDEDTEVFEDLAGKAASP
# Sequence of Thyroid hormone receptor alpha (Rattus norvegicus) + Thyroid hormone receptor beta (Rattus norvegicus) (P18113 whole entry, looked up): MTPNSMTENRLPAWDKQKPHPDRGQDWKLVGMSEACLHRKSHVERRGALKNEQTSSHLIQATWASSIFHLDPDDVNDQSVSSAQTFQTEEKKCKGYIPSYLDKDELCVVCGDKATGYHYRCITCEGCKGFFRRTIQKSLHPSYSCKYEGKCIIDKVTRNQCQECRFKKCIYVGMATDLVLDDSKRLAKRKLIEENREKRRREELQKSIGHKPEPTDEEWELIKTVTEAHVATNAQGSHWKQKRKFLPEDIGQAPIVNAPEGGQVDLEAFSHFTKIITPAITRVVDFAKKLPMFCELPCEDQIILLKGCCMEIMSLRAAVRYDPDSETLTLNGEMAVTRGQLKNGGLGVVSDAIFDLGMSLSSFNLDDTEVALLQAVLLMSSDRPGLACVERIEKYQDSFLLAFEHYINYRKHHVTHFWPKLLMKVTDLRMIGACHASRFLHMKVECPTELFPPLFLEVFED
# Outline: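 Agonist-mode confirmatory run: 15 concentrations (5 nM to 92 uM final) on GH3 rat pituitary cells, 24 h at 37C/5% CO2, T3 as positive control. Luminescence read with ONE-Glo after 30 min.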
# [5] = molecular target: THRA (gene 7067) (UniProt P10827); assay: TOX21_TRA_COA_Agonist_Followup_ratio: Tox21 Thyroid Hormone Receptor alpha Agonism through Coactivator Recruitment Follow-Up Assay, Ratio (AID 2283948; active = hit-call score of the fitted dose curve at least 0.9, where 1 is the maximum; inactive = score below 0.9)
# Sequence of THRA (gene 7067) (P10827 whole entry, looked up, the tested form may be a part): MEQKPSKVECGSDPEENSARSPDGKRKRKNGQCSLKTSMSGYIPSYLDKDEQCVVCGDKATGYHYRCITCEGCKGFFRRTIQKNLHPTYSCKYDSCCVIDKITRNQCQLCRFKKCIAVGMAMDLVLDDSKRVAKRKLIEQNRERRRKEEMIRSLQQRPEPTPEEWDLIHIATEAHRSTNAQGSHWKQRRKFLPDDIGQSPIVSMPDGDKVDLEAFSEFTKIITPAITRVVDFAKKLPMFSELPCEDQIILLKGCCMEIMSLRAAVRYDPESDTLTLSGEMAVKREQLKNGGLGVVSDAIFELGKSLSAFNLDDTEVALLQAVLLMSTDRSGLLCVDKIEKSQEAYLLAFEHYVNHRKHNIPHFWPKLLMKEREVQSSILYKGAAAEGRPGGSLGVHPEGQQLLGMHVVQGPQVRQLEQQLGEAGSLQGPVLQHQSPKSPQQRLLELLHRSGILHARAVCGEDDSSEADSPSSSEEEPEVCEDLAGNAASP
# Outline: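 Cell-free TR-FRET: GST-tagged TRα LBD (2.5 nM) with 0.10% BSA and compound, then fluorescein-SRC-2 peptide (200 nM) and Tb-anti-GST antibody (2 nM). Readout 520:495 nm ratio (ex 340 nm), normalized to DMSO (0%) and T3 (100%).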
# [6] = molecular target: THRB (gene 7068) (UniProt P10828); assay: TOX21_TRB_BLA_Agonist_Followup_ratio: Tox21 Thyroid Hormone Receptor beta Agonism Beta-lactamase (BLA) Follow-Up Assay, Ratio (AID 2283954)
# Sequence of THRB (gene 7068) (P10828 whole entry, looked up, the tested form may be a part): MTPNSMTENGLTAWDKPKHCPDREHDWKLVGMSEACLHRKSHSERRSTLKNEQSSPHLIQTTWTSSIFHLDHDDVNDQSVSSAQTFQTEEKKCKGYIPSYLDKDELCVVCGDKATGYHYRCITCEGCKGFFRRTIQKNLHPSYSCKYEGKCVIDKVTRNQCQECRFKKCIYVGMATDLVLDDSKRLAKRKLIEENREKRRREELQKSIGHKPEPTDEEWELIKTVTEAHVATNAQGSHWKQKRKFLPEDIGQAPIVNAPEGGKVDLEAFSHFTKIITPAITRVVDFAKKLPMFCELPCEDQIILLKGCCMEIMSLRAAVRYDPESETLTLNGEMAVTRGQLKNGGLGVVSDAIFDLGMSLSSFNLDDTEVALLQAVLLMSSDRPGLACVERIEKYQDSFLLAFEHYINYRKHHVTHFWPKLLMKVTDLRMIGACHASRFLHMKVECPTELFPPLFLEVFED
# Outline: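 Agonist mode: compounds (11-point, triplicate) incubated 18 h with HEK293T cells carrying GAL4-DBD/human TRβ-LBD and UAS-β-lactamase. Blue/green (460/530 nm) FRET ratio read after 2 h CCF4-AM loading; CellTiter-Glo viability run in the same plates.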
# [7] = molecular target: THRB (gene 7068) (UniProt P10828); assay: TOX21_TRB_COA_Agonist_Followup_ratio: Tox21 Thyroid Hormone Receptor beta Agonism through Coactivator Recruitment Follow-Up Assay, Ratio (AID 2283963; active = hit-call score of the fitted dose curve at least 0.9, where 1 is the maximum; inactive = score below 0.9)
# Outline: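 Agonism is measured as coactivator recruitment in a purified-protein TR-FRET format, using GST-TRβ LBD at 5.0 nM, fluorescein-SRC-2 peptide at 200 nM and Tb-labeled anti-GST antibody at 2 nM. Values are 520:495 nm ratios relative to DMSO (0%) and T3 (100%).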
# [8] = molecular target: Retinoic acid receptor RXR-alpha (Homo sapiens) (UniProt P19793); assay: TOX21_TR_RXR_BLA_Agonist_Followup_ratio: Tox21 Thyroid Hormone Receptor beta Retinoid X Receptor alpha (RXRa) Agonism Beta-lactamase (BLA) Follow-Up Assay, Ratio (AID 2283968)
# Sequence of Retinoic acid receptor RXR-alpha (Homo sapiens) (P19793 whole entry, looked up): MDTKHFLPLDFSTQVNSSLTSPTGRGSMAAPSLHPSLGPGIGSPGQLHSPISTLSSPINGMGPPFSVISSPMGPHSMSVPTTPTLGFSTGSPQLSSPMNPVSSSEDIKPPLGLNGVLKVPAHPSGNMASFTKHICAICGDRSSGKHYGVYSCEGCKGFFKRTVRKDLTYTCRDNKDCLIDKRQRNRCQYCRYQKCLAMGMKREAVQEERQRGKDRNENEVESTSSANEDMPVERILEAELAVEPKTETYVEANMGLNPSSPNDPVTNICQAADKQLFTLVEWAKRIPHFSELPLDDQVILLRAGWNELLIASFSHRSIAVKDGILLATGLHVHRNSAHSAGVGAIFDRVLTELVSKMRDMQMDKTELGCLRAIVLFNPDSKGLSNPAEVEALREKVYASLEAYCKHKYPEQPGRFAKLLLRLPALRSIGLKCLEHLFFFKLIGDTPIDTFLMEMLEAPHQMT
# Outline: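 Agonist mode: compounds given to RXRa-bla HEK293T cells at 11 concentrations, triplicate, 16 h at 37C/5% CO2. Readout is the 460:530 nm blue/green ratio after 2 h substrate loading at room temperature; DMSO baseline, 9-cis retinoic acid control.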
# [9] = TOX21_TR_RXR_BLA_Agonist_Followup_viability: Viability Assessment in the Tox21 Thyroid Hormone Receptor beta Retinoid X Receptor alpha (RXRa) Agonism Beta-lactamase (BLA) Follow-Up Assay (AID 2283970)
# Outline: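 CellTiter-Glo ATP luciferase read-out of cell viability, multiplexed with the beta-lactamase reporter run. RXRa-bla HEK293T cells in charcoal-stripped serum medium were exposed 16 h at 37C; data fitted both directions relative to DMSO.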
# [10] = molecular target: THRA (gene 7067) (UniProt P10827); assay: TOX21_TRA_COA_Antagonist_Followup_ratio: Tox21 Thyroid Hormone Receptor alpha Antagonism through Coactivator Recruitment Follow-Up Assay, Ratio (AID 2283953)
# Outline: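 GST-TRα LBD 2.5 nM, BSA 0.10%, + cpd; then FITC-SRC-2 peptide 200 nM + Tb-anti-GST Ab 2 nM. TR-FRET ratio 520/495 nm. Norm: DMSO = 0%, T3 = 100%.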
# [11] = molecular target: THRB (gene 7068) (UniProt P10828); assay: TOX21_TRB_BLA_Antagonist_Followup_ratio: Tox21 Thyroid Hormone Receptor beta Antagonism Beta-lactamase (BLA) Follow-Up Assay, Ratio (AID 2283958)
# Outline: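 Beta-lactamase reporter ratio (460/530 nm, CCF4-AM substrate, 2 h room temperature) was read in TRb-bla HEK293T cells after 18 h compound treatment (11 concentrations, triplicate) at 37C in 2% charcoal-stripped FBS medium. Loss of signal fitted against DMSO.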
# [12] = TOX21_TRB_BLA_Antagonist_Followup_viability: Viability Assessment in the Tox21 Thyroid Hormone Receptor beta Antagonism Beta-lactamase (BLA) Follow-Up Assay (AID 2283961)
# Outline: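 HEK293T cells with GAL4-human TRβ LBD and UAS-bla reporter, 3,000 cells/well in 2% charcoal-stripped FBS medium; 11-point concentrations in triplicate, 18 h at 37C. Viability from ATP by CellTiter-Glo luminescence, 30 min RT, same plates.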
# [13] = molecular target: THRB (gene 7068) (UniProt P10828); assay: TOX21_TRB_COA_Antagonist_Followup_ratio: Tox21 Thyroid Hormone Receptor beta Antagonism through Coactivator Recruitment Follow-Up Assay, Ratio (AID 2283967)
# Outline: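 Coactivator (SRC-2) recruitment to purified GST-TRβ ligand-binding domain is monitored by terbium-to-fluorescein energy transfer, emission ratio 520:495 nm. DMSO wells define 0% and T3 wells 100% activity.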
# [14] = molecular target: PGR (gene 5241) (UniProt P06401); assay: TOX21_PR_BLA_Followup_Antagonist_ratio: Tox21 HEK293 Progesterone Receptor (PR) Antagonism Beta-lactamase Follow-Up Assay, Ratio (AID 2283934);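 also: PR-UAS-bla HEK293T cells stimulated with 1 nM R5020 agonist for 16 hr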
# Sequence of PGR (gene 5241) (P06401 whole entry, looked up): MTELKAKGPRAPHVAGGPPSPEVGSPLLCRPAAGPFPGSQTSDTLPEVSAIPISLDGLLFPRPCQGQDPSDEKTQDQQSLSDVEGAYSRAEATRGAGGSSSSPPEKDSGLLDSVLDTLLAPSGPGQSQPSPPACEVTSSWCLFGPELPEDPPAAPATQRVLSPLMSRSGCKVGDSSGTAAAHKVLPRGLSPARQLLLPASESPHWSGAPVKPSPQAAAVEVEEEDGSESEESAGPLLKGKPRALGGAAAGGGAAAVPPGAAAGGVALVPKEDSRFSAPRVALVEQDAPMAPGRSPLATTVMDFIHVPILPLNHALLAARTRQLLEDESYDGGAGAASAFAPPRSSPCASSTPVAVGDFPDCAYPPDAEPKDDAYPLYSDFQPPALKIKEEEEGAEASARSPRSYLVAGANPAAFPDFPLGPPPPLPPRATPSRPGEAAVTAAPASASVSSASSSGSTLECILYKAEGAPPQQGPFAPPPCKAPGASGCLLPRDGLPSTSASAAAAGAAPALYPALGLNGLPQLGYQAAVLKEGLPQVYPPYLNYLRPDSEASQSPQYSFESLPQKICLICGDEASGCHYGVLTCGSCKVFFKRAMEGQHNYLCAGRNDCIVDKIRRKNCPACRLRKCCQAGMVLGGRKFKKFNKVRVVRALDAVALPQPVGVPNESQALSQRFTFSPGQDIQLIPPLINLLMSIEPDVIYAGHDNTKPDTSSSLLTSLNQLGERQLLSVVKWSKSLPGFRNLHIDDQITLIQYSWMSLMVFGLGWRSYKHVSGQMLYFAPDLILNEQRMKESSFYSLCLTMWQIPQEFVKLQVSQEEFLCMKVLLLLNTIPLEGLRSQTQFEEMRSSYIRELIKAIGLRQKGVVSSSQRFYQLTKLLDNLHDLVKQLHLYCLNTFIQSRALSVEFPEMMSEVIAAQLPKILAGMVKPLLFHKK
# Outline: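 Readout is the blue/green (ch2/ch1) substrate cleavage ratio after 2 hours at room temperature, following 16 hr co-treatment of PR-bla HEK293T cells with compound and 1nM promegestone. Multiplexed CellTiter-Glo viability flags cytotoxicity; DMSO baseline.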
# [15] = TOX21_PR_BLA_Followup_Agonist_viability: Viability Assessment in the Tox21 HEK293 Progesterone Receptor (PR) Agonism Beta-lactamase Follow-Up Assay (AID 2283935);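 also: signal loss means lower viability so actives are cytotoxic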
# Outline: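 Run multiplexed with the beta-lactamase FRET read, this endpoint measures ATP by CellTiter-Glo luminescence (30 min, room temperature). PR-UAS-bla HEK293T cells received compound 6 hr after plating and were then incubated 16 hr at 37C in 2% stripped serum.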
# [16] = TOX21_PR_BLA_Followup_Antagonist_viability: Viability Assessment in the Tox21 HEK293 Progesterone Receptor (PR) Antagonism Beta-lactamase Follow-Up Assay (AID 2283936);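 also: cells exposed to compound with R5020 agonist for 16 h; hits lower the luminescence signal meaning cytotoxicity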
# Outline: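 PR-UAS-bla HEK293T cells in medium with 2% charcoal-stripped FBS were treated with compounds plus R5020 for 16 hr at 37C. After the beta-lactamase read, CellTiter-Glo was added to the same wells and luminescence read after 30 min at room temperature.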
# [17] = TOX21_PR_LUC_Followup_Antagonist_viability: Viability Assessment in the Tox21 HEK293 Progesterone Receptor (PR) Antagonism Luciferase Follow-Up Assay (AID 2283940)
# Outline: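 Viability counter-readout: cellular ATP measured by luciferase luminescence after 16 h compound exposure at 37C of HEK293-PR-A-luc cells, which had been cultured in charcoal-stripped serum and seeded 5 h beforehand.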
# [18] = molecular target: PGR (gene 5241) (UniProt P06401); assay: TOX21_PR_BLA_Followup_Agonist_ratio: Tox21 HEK293 Progesterone Receptor (PR) Agonism Beta-lactamase Follow-Up Assay, Ratio (AID 2283933)
# Outline: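 Beta-lactamase reporter readout: ratio of cleaved (ch2) to uncleaved (ch1) substrate after 2 h room-temperature loading, following 16 h compound exposure at 37C. Cells were PR-UAS-bla HEK293T in 2% charcoal-stripped FBS medium. Viability was multiplexed by CellTiter-Glo.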
# [19] = molecular target: PGR (gene 5241) (UniProt P06401); assay: TOX21_PR_LUC_Followup_Agonist: Tox21 HEK293 Progesterone Receptor (PR) Agonism Luciferase Follow-Up Assay (AID 2283937; active = hit-call score of the fitted dose curve at least 0.9, where 1 is the maximum; inactive = score below 0.9)
# Outline: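 Agonism scored as luciferase induction over DMSO, read by ONE-Glo after 30 min at RT. Compounds were incubated 16 h at 37C on HEK293-PR-A-luc cells (3,000/well, pre-plated 5 h) previously grown 5 days in charcoal-stripped serum.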
# [20] = molecular target: PGR (gene 5241) (UniProt P06401); assay: TOX21_PR_LUC_Followup_Antagonist: Tox21 HEK293 Progesterone Receptor (PR) Antagonism Luciferase Follow-Up Assay (AID 2283938);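 also: curve fitted upward as signal gain over DMSO baseline despite antagonist label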
# Outline: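 HEK293-PR-A-luc cells, 3,000/well, preincubated 5 h at 37C before compound addition in DMSO; 16 h compound exposure at 37C. ONE-Glo luciferase luminescence read after 30 min at room temperature, fitted relative to DMSO baseline.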
smiles,measurement,setting,value
Cc1cc(CCN2CCN(c3nsc4ccccc34)CC2)cc2c1NC(=O)CC2(C)C,AC50,[1],584 nM (active)
same,AC50,[2],4.93 µM (active)
same,outcome,[3],inactive
O=C(O)Cc1cc(I)c(Oc2cc(I)c(O)c(I)c2)c(I)c1,AC50,[4],6.68 nM (active)
same,AC50,[5],276 nM (active)
same,AC50,[6],24.2 nM (active)
same,AC50,[7],246 nM (active)
same,AC50,[8],31.5 µM (active)
same,outcome,[9],inactive
C#C[C@]1(O)CC[C@H]2[C@@H]3CCC4=CC(=O)CC[C@@H]4[C@H]3CC[C@@]21C,outcome,[10],inactive
same,outcome,[11],inactive
same,outcome,[12],inactive
same,outcome,[13],inactive
C[C@@H]1C[C@H]2[C@@H]3CCC4=CC(=O)C=C[C@]4(C)[C@@]3(F)[C@@H](O)C[C@]2(C)[C@@]1(O)C(=O)COP(=O)(O)O,outcome,[14],inactive
same,outcome,[15],inactive
same,outcome,[16],inactive
same,outcome,[17],inactive
c1ccc2c(c1)Cc1ccccc1-2,outcome,[1],inactive
same,outcome,[2],inactive
c1ccc2cc3c(ccc4ccccc43)cc2c1,outcome,[18],inactive
same,AC50,[14],21.8 µM (active)
same,outcome,[15],inactive
same,outcome,[16],inactive
same,outcome,[19],inactive
CC[C@H](c1ccc(O)cc1)[C@@H](CC)c1ccc(O)cc1,outcome,[18],inactive
same,AC50,[14],9.17 µM (active)
same,outcome,[15],inactive
same,outcome,[16],inactive
same,outcome,[19],inactive
same,AC50,[20],16.2 µM (active)
CC(C)(C)c1cc(C(C)(C)C)c(O)c(C(C)(C)C)c1,outcome,[4],inactive
same,outcome,[5],inactive
same,outcome,[6],inactive
same,outcome,[7],inactive
same,AC50,[8],59.6 µM (active)
same,outcome,[9],inactive
